According to PubChem BioAssay AID939 (National Center for Advancing Translational Sciences (NCATS), 2007):
Inconclusive results are not listed. A number with no mark means an inactive call. Active and inactive are the calls of the source. Calls come from the whole dose curve; as a rule, active = well fitted activation curve with a large enough effect in the main read-out, with a control signal flat; inconclusive = small, poorly fitted or top-dose-only effect, or effect the other way, or a change in a side signal; inactive = no such curve, though single readings can be large or run the other way.

What follows are compounds tested against Thyrotropin receptor (Homo sapiens) (UniProt P16473) (assay: Confirmation Concentration-Response Assay for Agonists of the Thyroid Stimulating Hormone Receptor). Settings: HEK293 TSHR-CNG cells, membrane potential dye, cAMP; series mostly up to 25.6 µM; activation: at the top concentration.
Thyrotropin receptor (Homo sapiens), sequence (P16473 whole entry, looked up): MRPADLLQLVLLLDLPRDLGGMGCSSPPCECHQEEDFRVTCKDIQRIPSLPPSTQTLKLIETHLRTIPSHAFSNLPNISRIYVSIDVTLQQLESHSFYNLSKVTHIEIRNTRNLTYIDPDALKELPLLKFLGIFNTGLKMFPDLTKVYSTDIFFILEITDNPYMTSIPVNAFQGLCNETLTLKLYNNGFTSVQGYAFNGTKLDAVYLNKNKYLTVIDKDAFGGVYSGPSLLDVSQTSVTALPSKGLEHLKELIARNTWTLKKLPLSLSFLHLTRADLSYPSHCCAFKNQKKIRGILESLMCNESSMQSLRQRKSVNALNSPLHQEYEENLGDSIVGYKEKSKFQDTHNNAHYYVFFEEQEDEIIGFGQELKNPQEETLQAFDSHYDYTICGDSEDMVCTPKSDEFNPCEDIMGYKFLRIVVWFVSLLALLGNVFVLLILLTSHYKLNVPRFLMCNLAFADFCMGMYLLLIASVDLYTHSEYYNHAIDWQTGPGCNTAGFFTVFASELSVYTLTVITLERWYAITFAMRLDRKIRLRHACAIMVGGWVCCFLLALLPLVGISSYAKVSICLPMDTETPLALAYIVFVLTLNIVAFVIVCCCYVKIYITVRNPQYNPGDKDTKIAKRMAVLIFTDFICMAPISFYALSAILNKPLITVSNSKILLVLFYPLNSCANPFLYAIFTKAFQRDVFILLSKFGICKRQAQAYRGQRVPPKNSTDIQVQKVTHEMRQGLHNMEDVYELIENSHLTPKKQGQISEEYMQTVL
Text: NIH Chemical Genomics Center [NCGC] NIH Molecular Libraries Screening Centers Network [MLSCN] MLSCN Grant: 1 X01 MH080680-01 PI Name: Dr. Marvin Gershengorn, NIH NCGC Assay Overview: Thyroid Stimulating Hormone Receptor TSH is an alpha/beta heterodimeric glycoprotein hormone secreted from the anterior pituitary gland which belongs to the glycoprotein hormone family. The actions of TSH are mediated by a seven-transmembrane receptor, which upon TSH binding couples preferentially to the G-alpha (s) protein (Gs), resulting in activation of adenylate cyclase and increase in cyclic adenosine 3', 5' monophosphate (cAMP). The TSH receptor (THSR) is mainly expressed in thyroid follicular cells and regulates their growth and function. Recombinant TSH is used to activate TSHR in patients with thyroid cancer receiving thyroid hormone suppression therapy and to screen for residual tumor after surgery, but it is expensive and must be administered intramuscularly. An orally active small molecule TSHR agonist would serve as an invaluable research tool for studying TSHR pharmacology and physiology, and would have multiple advantages in therapeutic settings. However, no selective small molecule agonist of the TSH receptor exists, and no small molecule screen for TSHR agonists has ever been reported. This cell based assay utilized a cyclic nucleotide gated ion channel (CNG) as a biosensor for cAMP induction by potential TSHR agonists. TSHR cell line HEK 293 cells stably expressing the TSHR as well as a modified CNG were purchased from BD biosciences. Stimulation of cAMP production causes the CNG to open and subsequent membrane depolarization to occur. A fluorescent membrane potential dye (BD biosciences) was utilized to detect cAMP stimulation in TSHR cells. The cells were maintained in DMEM medium (Invitrogen) containing 10 % FBS (Hyclone), 100 units/ml Penicillin, 100 ug/ml Streptomycin (Invitrogen), and 250 ug/ml Geneticin (Invitrogen) and 1 ug/ml Puromycin (Invitrogen) at 37C in 5% CO2. HEK 293 cells expressing CNG but without TSHR (parental cells) were used in concert to control for compounds signaling through endogenous receptors and targets of HEK 293 cells.
NCGC Assay Protocol Summary: High Throughput Screening. Freshly passaged cells (TSHR or parental) were dispensed into 1536-well assay plates at 4 ul/well in DMEM containing phenol red (Invitrogen), 10% FCS (Hyclone), and 100 units/ml Penicillin, 100 ug/ml Streptomycin (Invitrogen) and incubated at 37 C with 5% CO2 for 20 to 36 hrs before the robotic screening. The screen was initiated by addition of 4 ul/well membrane potential dye containing 100 uM RO 20-1724 (Sigma Aldrich), followed by 60 min incubation at room temperature to allow for dye equilibration across the cell membrane. 23 nl/well compound or control was then added to the assay plates, which were incubated for additional 30 min before reading a Envision fluorescence plate reader (Perkin Elmer) in bottom-read mode for fluorescence intensity (emission at 590 nm). Keywords: Thyroid-stimulating hormone TSH, TSHR, TSHR agonist, quantitative high throughput screening, qHTS, HTS, probe identification, CNG, cAMP, cyclic nucleotide gated ion channel PubChem
Potency is the fitted concentration of half-maximal effect.
Throughout, for activation: % of control where 0% means no effect.

Row | SMILES | activation | Potency
1 | CCS(=O)(=O)N1CCN(C(C)CCc2ccccc2)CC1 (stereo not given) | 7.23% [at 32.9 µM] | 
2 | COc1ccc(-c2ccc(-c3noc(C)n3)c(OC)n2)cc1 | -6.03% [at 32.9 µM] | 
3 | O=C1C=C(NCc2ccccc2)C2(CCCCC2)O1 | -18.9% | 
4 | O=S1(=O)N=C(Oc2ccccc2)c2ccccc21 | 23.9% | 
5 | O=C1C2C3CCCC3=C3CCCC3C2C(=O)N1c1ccc(Cl)cc1 (stereo not given) |  | 1.58 µM (active)
6 | CC(=O)N1CCCc2cc(S(=O)(=O)N(CC(C)C)CC(C)C)ccc21 |  | 12.6 µM (active)
7 | O=c1c2ccccc2ncn1-c1ccc2c(c1)OCCO2 | 13.2% | 
8 | COc1ccc(CNc2nc(SC)n[nH]2)cc1OC | 13.1% | 
9 | c1ccc(-n2cnc3cc(NCc4ccncc4)ccc32)cc1 | -27.2% | 
10 | O=C(C1COc2ccccc2O1)N1CCCC1 (stereo not given) | -9.39% | 
11 | COc1cc(/C=N/n2c(SC)nnc(C(C)(C)C)c2=O)ccc1O | -13% | 
12 | O=C(CN(Cc1ccc(F)cc1)S(=O)(=O)c1ccccc1)N1CCCCC1 |  | 10 µM (active)
13 | Cc1onc(-c2ccccc2Cl)c1C(=O)Nc1ccc(-n2nncc2-c2ccco2)cc1 |  | 12.6 µM (active)
14 | COCCNC(=O)C(c1ccccc1)N(Cc1cccs1)C(=O)Cn1nnc2ccccc21 (stereo not given) | 16% [at 32.9 µM] | 
15 | Cc1ccc(-n2nc(-c3ccc(N)cc3)cc2N)cc1 | -50.8% | 
16 | COc1cc2c(N3CCOCC3)cc(O)c(CC(=O)Nc3ccccc3)c2cc1OC | -11.2% [at 32.9 µM] | 
17 | O=C1N(c2ccccc2)C2CS(=O)(=O)CC2N1c1ccc(Cl)c(Cl)c1 (stereo not given) | -86.5% | 
18 | COc1cccc(C2CC(c3ccccc3OC)n3nc(N)nc3N2)c1 (stereo not given) | 15.4% | 
19 | CCc1ccc(-c2nc(CN3CCC(C(=O)N4CCN(c5ccccc5)CC4)CC3)c(C)o2)cc1 | -56.9% | 
20 | COc1ccc(S(=O)(=O)NCCC(=O)NCc2ccc(F)cc2)cc1 | 1.97% [at 32.9 µM] | 

Row | SMILES | activation | Potency
21 | Cc1ccc(N(CC(=O)NCc2ccco2)S(=O)(=O)c2ccccc2)cc1 |  | 12.6 µM (active)
22 | O=C1c2ccccc2C(=O)N1Cc1nc(-c2ccccc2)no1 | 15.1% | 
23 | CSc1nc(NC(C)(C)C)nc(Oc2ccc(=O)[nH]n2)n1 | 25% [at 32.9 µM] | 
24 | COc1ccc(-c2cc(C(F)(F)F)nc(SCCC(=O)N3CCOCC3)n2)cc1 |  | 15.8 µM (active)
25 | Cc1ccccc1NC(=O)CSc1nnc(-c2ccoc2C)n1CCc1ccccc1 |  | 6.31 µM (active)
26 | Cc1cccc(NC(=O)CSc2nnc(-c3ccccc3)n2N)c1C | 22.7% | 
27 | COC(=O)c1cc(NC2c3ccccc3C(=O)N2c2cccnc2)cc(C(=O)OC)c1 (stereo not given) |  | 12.6 µM (active)
28 | COc1cc(OC)cc(-c2nnc(SCC(=O)N(C(C)C)C(C)C)o2)c1 |  | 12.6 µM (active)
29 | Cc1ccc2nc(SCC(=O)O)nc(C)c2c1 | -143% | 
30 | COC(=O)C1=C(C)OC(N)=C(C#N)C1C1CCCCC1 (stereo not given) |  | 6.31 µM (active)
31 | CCn1c(=O)c(C(=O)CN2CCCc3ccccc32)c(N)n(Cc2ccccc2)c1=O | -31.3% | 
32 | COc1cccc(C(c2nnnn2Cc2ccccc2)N2CCN(C(=O)c3ccco3)CC2)c1OC (stereo not given) | -7.01% [at 32.9 µM] | 
33 | COC(=O)C1=C(C)OC(N)=C(C#N)C1c1c(C)nn(-c2ccccc2)c1Cl (stereo not given) |  | 7.94 µM (active)
34 | Cc1ccccc1-n1nc(C)c2cc(C(=O)N3CCN(S(=O)(=O)c4ccc(F)cc4)CC3)sc21 | -1.75% [at 32.9 µM] | 
35 | COc1ccc(C2Nc3ccccc3C(=O)N2Cc2ccco2)cc1COc1ccc(NC(C)=O)cc1 (stereo not given) |  | 0.631 µM (active)
36 | CCOC(=O)N1CCC(NC(=O)c2ccc(CNS(=O)(=O)c3ccc(F)cc3)cc2)CC1 | 18% [at 32.9 µM] | 
37 | Cc1ccccc1NC(=O)N1C2CCCC1CC(NC(=O)C1CC1)C2 (stereo not given) | 18.7% | 
38 | O=C(CN(Cc1ccccc1Cl)C(=O)Cn1nnc(-c2cccs2)n1)NCC1CCCO1 (stereo not given) | 11.5% [at 32.9 µM] | 
39 | Cc1cc(Cl)c(S(=O)(=O)Nc2ccc3c(c2)OCO3)cc1OCC(N)=O | -7.58% [at 32.9 µM] | 
40 | CC(c1ccco1)N(C(=O)c1ccc(Cl)s1)c1ccccn1 (stereo not given) |  | 7.94 µM (active)
